This is part of a sample that, as a whole, favours compounds with a hit. Of some 83,000 tested, about 20% had one in any assay.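 Cells were grown in 96-well plates and exposed to the test compound at a single concentration for 48 hours; results are reported as percent growth, with values below 10 considered active.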 A number with no mark means an inactive call. Activity calls are given as the source filed them.
Columns and labels:
Experiment in all cases: NCI-60 one-dose screen, 48 h (100 = growth as untreated, 0 = no growth, -100 = all killed)
Settings in all cases: 10 µM unless noted
[1] = test system: DU-145 prostate
[2] = test system: K-562 leukemia
[3] = test system: MALME-3M melanoma
[4] = test system: MDA-MB-231 breast
[5] = test system: RXF 393 renal
[6] = test system: SF-268 CNS
[7] = test system: SF-295 CNS
[8] = test system: SF-539 CNS
[9] = test system: UACC-257 melanoma
[10] = test system: M14 melanoma
[11] = test system: HCT-15 colon
[12] = test system: HT29 colon
[13] = test system: SNB-75 CNS
[14] = test system: SNB-19 CNS
[15] = test system: U251 CNS
[16] = test system: PC-3 prostate
[17] = test system: SK-MEL-5 melanoma
[18] = test system: UACC-62 melanoma
[19] = test system: LOX IMVI melanoma
[20] = test system: SK-MEL-28 melanoma

Compound | growth [1] | growth [2] | growth [3] | growth [4] | growth [5] | growth [6] | growth [7] | growth [8] | growth [9] | growth [10] | growth [11] | growth [12] | growth [13] | growth [14] | growth [15] | growth [16] | growth [17] | growth [18] | growth [19] | growth [20]
C#Cc1c(I)n(C2OC(CO[Si](C)(C)C(C)(C)C)C3OC(C)(C)OC32)c(=O)[nH]c1=O (stereo not given) | 25.1% | -35.5% (active) | 66.4% | 16.1% | -72.3% (active) | 100% | 120% | 92.4% | 64.1% | 76.4% | -9.25% (active) | 38.6% | 86.8% | 94.2% | 3.76% (active) | -61.1% (active) | 96.6% | 82.1% | -80.6% (active) | -56.7% (active)
COc1ccc(-c2cc(-c3ccc(N(C)C)cc3)nc(NC(=O)c3cccnc3)n2)cc1 | 99.5% | 93.3% | 120% | 93.8% | 107% | 90.6% | 104% | 94.3% | 120% | 124% | 95% | 108% | 99% | 93.2% | 98.9% | 90.3% | 97.1% | 95.1% | 97.1% | 106%
O=C1c2cccnc2C(=O)c2c1c(C(=O)OCCCN1CCOCC1)c1ccccn21 | -84.2% (active) | -20.2% (active) | -53.9% (active) | 14.1% | 3.94% (active) | 5.83% (active) | -4.43% (active) | -43.2% (active) | -85.6% (active) | -81.2% (active) | -42.2% (active) | -67.8% (active) | -81.3% (active) | 9.22% (active) | -70.7% (active) | -0.15% (active) | -94.9% (active) | -40.7% (active) | -29.1% (active) | 37.7%
O=c1cc(-c2nccc3c2[nH]c2ccccc23)c2cc(Cl)ccc2o1 | 79.8% | 15.1% | 49.8% | 62.5% | 82.2% | 54.6% | 13.9% | 17.6% | 35.4% | 17.3% | 24.3% | 7.6% (active) | 39.8% | 43.7% | 29.6% | 30.7% | 32.1% | 45.5% | 50.1% | 64.6%
CNC(=O)c1cc(Oc2ccc3nc(NC(=O)NC(C)C)sc3c2)ccn1 | 98.8% | 7.14% (active) | 86.2% | 79.5% | 95.4% | 89.8% | 77.5% | 76.9% | 73.7% | 50.5% | 55.9% | 33.3% | 93.9% | 82.3% | 51.6% | 70.1% | 65.3% | 68.6% | 68.8% | 85.8%
CN1CCN(Cc2ccc(NC(=O)c3cc(C#Cc4cnc(N)c5ncccc45)n(C)n3)cc2C(F)(F)F)CC1 | 83.9% | 1.62% (active) | 79.9% | 102% | 69.3% | 102% | 102% | 70.5% | 102% | 113% | 58.4% | 91.4% | 142% | 103% | 38.5% | 98.9% | 93.6% | 100% | 91.5% | 100%
CS(=O)(=O)c1cccc(Nc2ncc3cc(-c4ccccc4Cl)ccc3n2)c1 | 18.6% | 1.05% (active) | 11.8% | 3.46% (active) | -14.3% (active) | 19.9% | 20.9% | -10.5% (active) | 24.8% | 5.89% (active) | 12.1% | 1.92% (active) | -11.4% (active) | 36.2% | 16.6% | 12.3% | -49.1% (active) | 4.77% (active) | -6.95% (active) | 19.7%
N#C/C(=C\c1cccc2cnccc12)N1N=NC2C=CC=CC21 (stereo not given) | 8.33% (active) | 12.4% | 36% | 9.44% (active) | -17.1% (active) | 56.6% | 98.4% | 45.7% | 46.9% | 32.6% | 13.5% | 12.7% | 7.27% (active) | 66% | 70.6% | 47.9% | 46.4% | 37.1% | 11.7% | 43.8%
COc1cc(C2=Nc3c(N)nc(N)nc3NC(c3cccc(Nc4ccnc5cc(C(F)(F)F)ccc45)c3)C2)cc(OC)c1OC (stereo not given) | 89.6% | 21.5% | 90.6% | 57.8% | 45.1% | 63.3% | 82.5% | 79.3% | 77.7% | 72.3% | 58% | 45.5% | 68.9% | 78.2% | 61% | 58.5% | 64.1% | 87.2% | 66% | 101%
CCOC(=O)C1=C(C)N(C)C(=O)N(C)C1c1ccccc1 (stereo not given) | 107% | 82.2% | 87.2% | 97.3% | 105% | 108% | 90.6% | 91.4% | 92.5% | 94.2% | 102% | 97.8% | 79.2% | 93.8% | 99.3% | 92.7% | 93.3% | 86.7% | 96.1% | 124%
CNc1nc2ncc(-c3c(C)noc3C)cc2n1Cc1ccccc1 | 79.4% | 49.3% | 45.4% | 50.3% | 54.1% | 80.7% | 57.4% | 41% | 42.3% | 31.5% | 51.2% | 31.8% | 0.561% (active) | 59.3% | 61% | 32.2% | 47.9% | 17% | 32.5% | 57.4%
N/C(=N\c1nc2ccccc2s1)NC(=O)Nc1ccccc1 | 58.1% | 10.8% | 58.1% | 31.6% | 62.1% | 57.5% | 39% | 26.9% | 59% | 7.51% (active) | 23.4% | 14.3% | 31.4% | 32.1% | 21% | 57.1% | 32.5% | 21% | 34.7% | 72.3%
COc1ccc(Cn2cc3c(c2)-c2oncc2CC3)cc1 | 176% | 20.6% | 83.2% | 70.5% | 75.8% | 136% | 58.6% | 48% | 85.9% | 29.2% | 54.8% | 9.48% (active) | 50.6% | 71.8% | 42.8% | 82.3% | 49.7% | 38.6% | 59% | 69.9%
Cc1ccc(NC(=O)c2ccc(Nc3ncnc4c3cnn4-c3cccc(F)c3)cc2)cc1 | 104% | 96.3% | 101% | 95.2% | 92.5% | 97.2% | 103% | 101% | 98% | 99% | 100% | 98.8% | 93.5% | 94.2% | 102% | 100% | 99.8% | 90.7% | 92.8% | 106%
O=C1CCc2c(sc3[nH]c(=S)n(-c4cc(C(F)(F)F)cc(C(F)(F)F)c4)c(=O)c23)C1 | 25.2% | 22.5% | -16.7% (active) | -42.5% (active) | -3.65% (active) | 19.3% | -21.8% (active) | -51.1% (active) | -25.4% (active) | 23.6% | -42.9% (active) | 0.73% (active) | -8.04% (active) | 15.1% | -22.4% (active) | -38.4% (active) | -88.9% (active) | -12.9% (active) | 1.59% (active) | -16.8% (active)
